Screening results from PubChem.
A selection: hits, their analogues and other compounds. The true share with any hit is near 31%.
CYP2C19 act – cytochrome P450 2C19 (human) activation; P33261; recombinant CYP2C19, luciferin-H EGE luminescence; stronger effect = higher value; 0 = fully inhibited enzyme, 1 = untreated enzyme; activation factor at 5 µM; 96,000 tested, under 10 active; AID 1025;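 active = activation factor of at least 2 at 5 µM in the primary screen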;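 note: 0 = wells with 2.5 mM tranylcypromine and 1 = vehicle-only wells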
CYP2C9 activ – increases human cytochrome P450 2C9 activity; P11712; AID 1024; recombinant CYP2C9, luciferin-H conversion, luminescence; stronger effect = higher value; factor 1 = untreated enzyme, 0 = blocked; activation factor at 5 µM; actives 1.4% (n = 96,000);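 active = activation factor of 2 or more for CYP2C9 at a 5 µM dose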;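 note: 0 = sulfaphenazole-blocked wells and 1 = vehicle-only wells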
Target sequence (P11712 whole entry, looked up): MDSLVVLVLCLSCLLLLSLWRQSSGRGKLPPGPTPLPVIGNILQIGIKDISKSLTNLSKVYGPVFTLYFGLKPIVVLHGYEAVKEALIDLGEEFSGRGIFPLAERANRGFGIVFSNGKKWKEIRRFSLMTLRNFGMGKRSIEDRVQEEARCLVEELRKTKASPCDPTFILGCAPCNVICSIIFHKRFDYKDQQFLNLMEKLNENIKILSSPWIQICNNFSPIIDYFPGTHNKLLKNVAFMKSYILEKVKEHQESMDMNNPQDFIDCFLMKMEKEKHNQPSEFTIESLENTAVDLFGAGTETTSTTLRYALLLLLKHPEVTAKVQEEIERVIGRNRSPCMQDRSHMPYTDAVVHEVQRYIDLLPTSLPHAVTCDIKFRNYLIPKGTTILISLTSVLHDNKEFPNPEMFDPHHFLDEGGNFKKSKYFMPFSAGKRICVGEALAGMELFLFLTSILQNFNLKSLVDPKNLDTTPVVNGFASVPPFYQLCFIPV
CYP2C9 inhib – blocks human cytochrome P450 2C9 | P11712 | inhibition, % at 5 µM | AID 777 | CYP2C9 Supersomes, luciferin-H conversion, luminescence | actives 20% (n = 96,000);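 active = blocking of liver enzyme CYP2C9 beyond about 50% at 5 µM, limit read from the data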
CYP2C19 inh – human CYP2C19 inhibition; inhibition, % at 5 µM; P33261; CYP2C19 Supersomes, luciferin-H EGE luminescence, 30 min; actives 21% (n = 96,000);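 active = CYP2C19 inhibition above a set limit at 5 µM in the primary screen, cut at about 50% in these data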;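 note: plate controls were negative control wells for no effect and 2.5 mM tranylcypromine positive control for full effect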
An asterisk follows results filed as active.

`CCOC(=O)c1cc2sc(C)cc2n1CC(=O)N(CC)CC` gave CYP2C19 act 0.5, CYP2C9 activ 1, CYP2C9 inhib -4.8 and CYP2C19 inh 54.3*.
`O=c1c2ccsc2ncn1Cc1ccc(Cl)cc1` gave CYP2C19 act 0.4, CYP2C9 activ 0.5, CYP2C9 inhib 54.0* and CYP2C19 inh 61.2*.
COc1ccc(CNC(=O)C23CN(Cc4ccccc4)CC2C(c2ccc([N+](=O)[O-])cc2)=NO3)cc1 (stereo not given) was read as CYP2C19 act 0.6, CYP2C9 activ 0.9, CYP2C9 inhib 8.8 and CYP2C19 inh 37.4.
`N#Cc1cnn(-c2nc(SCc3ccccc3)nc3sc4c(c23)CCCC4)c1N` gave CYP2C19 act 0.9, CYP2C9 activ 0.6, CYP2C9 inhib 41.7 and CYP2C19 inh 12.2.
`CC(=O)Nc1cc(NC(C)=O)cc(C(=O)NC(C)(C)C)c1` gave CYP2C19 act 1, CYP2C9 activ 0.9, CYP2C9 inhib 10.4 and CYP2C19 inh 1.2.
`COc1ccc(N2CCN(C(=O)CNC(=O)Cn3c(C)cc4ccccc4c3=O)CC2)cc1` gave CYP2C19 act 1.1, CYP2C9 activ 1.5, CYP2C9 inhib -46.4 and CYP2C19 inh -7.1.
`Oc1ccccc1C1=Nc2nc3ccccc3n2C(c2ccccc2)C1` (stereo not given) gave CYP2C19 act 0.1, CYP2C9 activ 0, CYP2C9 inhib 98.7* and CYP2C19 inh 92.4*.
`Fc1ccc(Nc2nc(Oc3ccccc3F)nc(N3CCCC3)n2)cc1` gave CYP2C19 act 1.2, CYP2C9 activ 0.6, CYP2C9 inhib 39.3 and CYP2C19 inh -19.0.
For O=C(CCn1cccc1)Nc1cccc(F)c1 the results were CYP2C19 act 0.5, CYP2C9 activ 0.9, CYP2C9 inhib 7.2 and CYP2C19 inh 50.0*.
`COCCN(CC(=O)NCc1ccccc1)C(=O)CCC(=O)Nc1ccccn1` gave CYP2C19 act 1, CYP2C9 activ 1, CYP2C9 inhib -4.6 and CYP2C19 inh 0.1.
Screening CCOCC(=O)Nc1cc(-c2cn3cccnc3n2)ccc1C returned CYP2C19 act 1, CYP2C9 activ 1, CYP2C9 inhib 3.9 and CYP2C19 inh -4.1.
For O=S(=O)(Nc1nc2ccccc2nc1Nc1ccc2c(c1)OCCO2)c1cccs1 the results were CYP2C19 act 0.9, CYP2C9 activ 0.1, CYP2C9 inhib 93.1* and CYP2C19 inh 13.8.
For COc1ccc(S(=O)(=O)NCc2ccc3c(c2)OCO3)cc1C(=O)O the results were CYP2C19 act 1.1, CYP2C9 activ 1.4, CYP2C9 inhib -43.9 and CYP2C19 inh -10.8.
For CCc1ccc(Cn2nnc(C(=O)Nc3ccc(OC)cc3OC)c2N)cc1 the results were CYP2C19 act 1.1, CYP2C9 activ 3.4*, CYP2C9 inhib -237.8 and CYP2C19 inh -7.5.
For CC(=O)C1=NN(c2ccccc2)C(c2cccs2)N1c1ccccc1 (stereo not given) the results were CYP2C19 act 0.8, CYP2C9 activ 0.5, CYP2C9 inhib 49.2 and CYP2C19 inh 25.0.
Screening CCCN(CCC)S(=O)(=O)c1ccc(C(=O)N2CCOCC2)cc1 returned CYP2C19 act 0.9, CYP2C9 activ 1, CYP2C9 inhib 3.8 and CYP2C19 inh 5.0.
CC(=O)N1CCN=C1SCc1cccc(C(F)(F)F)c1 was read as CYP2C19 act 0.6, CYP2C9 activ 0.8, CYP2C9 inhib 16.2 and CYP2C19 inh 41.7.
CCC(C)(C)n1nnnc1CN(Cc1ccco1)Cc1cc2cc3c(cc2[nH]c1=O)OCO3 was read as CYP2C19 act 0.7, CYP2C9 activ 0.9, CYP2C9 inhib 9.8 and CYP2C19 inh 30.8.
For COC(=O)c1ccc(C)c(NC(=O)c2c(-c3ccccc3)noc2C)c1 the results were CYP2C19 act 0.3, CYP2C9 activ 0.6, CYP2C9 inhib 39.3 and CYP2C19 inh 69.3*.
For COc1ccc(N(C(=O)c2ccc(Br)o2)C2C=CS(=O)(=O)C2)cc1 (stereo not given) the results were CYP2C19 act 0.6, CYP2C9 activ 0.9, CYP2C9 inhib 10.7 and CYP2C19 inh 37.5.
`COc1ccc(OCc2n[nH]c(=S)o2)cc1` gave CYP2C19 act 0.9, CYP2C9 activ 0.1, CYP2C9 inhib 88.6* and CYP2C19 inh 13.7.
Screening Cc1noc(C)c1COC(=O)COc1cccc2c1OC(C)(C)C2 returned CYP2C19 act 0.2, CYP2C9 activ 0.3, CYP2C9 inhib 68.4* and CYP2C19 inh 76.7*.
